Measured values as given in PubChem BioAssay (Tox21).
Records with an inconclusive call do not appear. Active and inactive are the calls of the source. Unless noted, calls come from the whole dose curve; as a rule, active = well fitted curve in the direction sought with a large enough effect in the repeat runs; inconclusive = weak or mixed curves; inactive = no such curve, though single readings can be large; an effect the other way counts as inactive or inconclusive.

Legend:
[1] = qHTS assay to identify small molecule antagonists of the vitamin D receptor (VDR) signaling pathway - cell viability counter screen (AID 743225); note: nearly all actives have a fitted effect of over 50% in size
In short: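 Viability counter screen run in the same wells as the beta-lactamase reporter assay: HEK 293T VDR-UAS-bla cells, 16 h compound exposure at 37C with 3 nM (final) 1-alpha,25-dihydroxyvitamin D3. CellTiter-Glo luminescence, 30 min, room temperature.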

[2] = qHTS assay to identify small molecule agonists of the NFkB signaling pathway (AID 1159509; active = well fitted curve in the direction sought with a large enough effect in the signal ratio in the repeat runs, not every such curve was filed as active; the % refers to the signal ratio; note: series mostly up to about 61 µM)
In short: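 Agonist activity was read as beta-lactamase-driven FRET change (460 and 530 nm emission, 405 nm excitation) following 1.5 hr substrate loading at room temperature. Beforehand, ME-180 NFkB-bla reporter cells were treated with compounds for 5 hr at 37 C.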

[3] = qHTS assay to identify small molecule agonists of the NFkB signaling pathway - cell viability counter screen (AID 1159515; calls by dose curve; note: series mostly up to about 61 µM; nearly all actives have a fitted effect of over 55% in size)
In short: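 Plate 2,000 NFkB-bla ME-180 cells/well; incubate overnight. Add compounds, 5 hr at 37 C. Add FRET substrate, 1.5 hr RT. Add CellTiter-Glo, 30 min RT; read luminescence.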

[4] = qHTS assay to identify small molecule agonists of the endoplasmic reticulum stress response signaling pathway (AID 1159516; active = well fitted activation curve with a large enough effect in the signal ratio in the repeat runs, not every such curve was filed as active; the % refers to the signal ratio)
In short: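 Beta-lactamase expression from the ER stress response element in HeLa reporter cells is quantified with the LiveBLAzer B/G FRET substrate, read at 405 nm excitation after 2 hr at room temperature, following 5 hr compound treatment at 37 C.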

[5] = qHTS assay to identify small molecule agonists of the endoplasmic reticulum stress response signaling pathway - cell viability counter screen (AID 1159517; calls by dose curve; note: series mostly up to about 61 µM; nearly all actives have a fitted effect of over 50% in size)
In short: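 Cpd-treated ESRE-bla HeLa (5 hr, 37 C) → LiveBLAzer 2 hr RT → CellTiter-Glo 30 min RT → luminescence.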

[6] = qHTS assay to identify small molecule antagonists of the retinoid-related orphan receptor gamma (ROR-gamma) signaling pathway - cell viability counter screen (AID 1159520); note: nearly all actives have a fitted effect of over 50% in size; note: potency is the fitted concentration of half-maximal effect
In short: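 Tet-on ROR gamma CHO cells (1,000/well) were plated 4 hr, given compounds in DMSO for 2 hr at 37 C, then induced with 1 uM final doxycycline for 16 hr. Viability was read as ATP by CellTiter-Glo luminescence after 30 min.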

[7] = target: Nuclear receptor ROR-gamma (Homo sapiens) (UniProt P51449); experiment: qHTS assay to identify small molecule antagonists of the retinoid-related orphan receptor gamma (ROR-gamma) signaling pathway (AID 1159521; note: nearly all actives have a fitted effect of over 50% in size; note: potency is the fitted concentration of half-maximal effect)
In short: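 Luminescence readout (ONE-Glo, 30 min RT) after 16 h doxycycline induction; loss of signal scored as antagonism. CHO cells with TET-inducible RORγ and RORE-LUC reporter; compounds added 2 h before 1 uM final doxycycline.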

[8] = qHTS assay to identify small molecule agonists of the AP-1 signaling pathway - cell viability counter screen (AID 1159525; calls by dose curve; note: nearly all actives have a fitted effect of over 55% in size)
In short: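 Each titration point was normalised to DMSO and tetra n-octyl ammonium bromide controls. The read was Cell Titer Glo luminescence after 30 min at RT, following 5 h compound exposure of ME-180 AP-1-bla cells at 37 °C.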

[9] = qHTS assay to identify small molecule agonists of the AP-1 signaling pathway (AID 1159526; calls by dose curve)
[10] = qHTS assay to identify small molecule agonists of the vitamin D receptor (VDR) signaling pathway - cell viability counter screen (AID 743224)
In short: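 In parallel with the bla FRET readout, cytotoxicity toward VDR-bla cells after 16 h compound exposure was assessed by CellTiter-Glo, with luminescence recorded after a 30 min room-temperature incubation.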

Measured: Potency

CC(C)C[C@H](NC(=O)[C@H](Cc1ccccc1)NC(=O)c1cnccn1)B(O)O
inactive: [1] | [2] | [3] | [4] | [5] | [8] | [9]
active: [6] 66.8 nM | [7] 47.3 nM

O=C(OC1C[C@H]2CC[C@@H](C1)[N+]21CCCC1)C(O)(c1ccccc1)c1ccccc1 (some centres not stated)
inactive: [10] | [1] | [2] | [3] | [4] | [5] | [6] | [7] | [8]

Cc1ccc(NC=O)c(C)c1
inactive: [10] | [1] | [2] | [3] | [4] | [5] | [6] | [7] | [8] | [9]

COc1ccc(/C=C/S(=O)(=O)NC(=O)c2ccc(C)cc2Cl)cc1
inactive: [10] | [1] | [2] | [3] | [4] | [5] | [6] | [7] | [8] | [9]

C=Cc1ccc(C=C)cc1
inactive: [10] | [1] | [2] | [3] | [4] | [5] | [6] | [7] | [8] | [9]

Cc1ccc(S(=O)(=O)NC(=O)NC2CCCC2)cc1
inactive: [10] | [1] | [2] | [3] | [4] | [5] | [6] | [7] | [8]

CCN(CC)CC(=O)OCC(=O)[C@@]1(O)CC[C@H]2[C@@H]3CCC4=CC(=O)CC[C@]4(C)[C@H]3[C@@H](O)C[C@@]21C
inactive: [10] | [1] | [2] | [3] | [4] | [5] | [6] | [7] | [8] | [9]

CCC(=O)O[C@@H]1C[C@H]2CC[C@]1(C)C2(C)C
inactive: [10] | [2] | [3] | [4] | [5] | [6] | [7] | [8]

C=C[Si]1(C)O[Si](C)(C=C)O[Si](C)(C=C)O[Si](C)(C=C)O1 (configuration not stated)
inactive: [1] | [2] | [3] | [4] | [5] | [6] | [7] | [8] | [9]

CC(CC(C#N)(c1ccccc1)C(C)C)N(C)C (configuration not stated)
inactive: [10] | [1] | [2] | [3] | [4] | [5] | [6] | [7] | [8]

Clc1nc2ccccc2nc1Cl
inactive: [1] | [2] | [3] | [4] | [5] | [6] | [7] | [8] | [9]

CC(Cc1ccccc1)(NC(=O)CN)c1ccccc1 (configuration not stated)
inactive: [10] | [1] | [2] | [3] | [4] | [5] | [6] | [7] | [8]

COC(=O)/C=C/C(C)=C\C=C\C(C)=C\C=C\C=C(C)\C=C\C=C(C)\C=C\C(=O)O
inactive: [10] | [1] | [2] | [3] | [4] | [5] | [6] | [7] | [9]

CCCC1CCOC(C)S1 (configuration not stated)
inactive: [10] | [1] | [2] | [3] | [4] | [5] | [6] | [7] | [9]

CC(O)C(C)O (configuration not stated)
inactive: [1] | [2] | [3] | [4] | [5] | [6] | [7] | [9]

CCCCCCCCC(=O)OCC(C)OC(=O)CCCCCCCC (configuration not stated)
inactive: [10] | [1] | [2] | [3] | [4] | [5] | [6] | [7] | [9]

CC(C)Oc1ccccc1O
inactive: [10] | [1] | [2] | [3] | [4] | [5] | [6] | [7] | [9]

CCC1=C(C)CN(C(=O)NCCc2ccc(S(=O)(=O)NC(=O)NC3CCC(C)CC3)cc2)C1=O (configuration not stated)
inactive: [10] | [1] | [2] | [3] | [4] | [5] | [6] | [7] | [9]

O=S(=O)(O)c1cc(Cl)c(Cl)cc1Cl
inactive: [10] | [2] | [3] | [4] | [5] | [6] | [7] | [9]

Cc1c(N=C=O)cccc1N=C=O
inactive: [10] | [1] | [2] | [3] | [4] | [5] | [6] | [7] | [9]

CCC(C)C1N=C(C)C(C)S1 (configuration not stated)
inactive: [10] | [1] | [2] | [3] | [4] | [5] | [6] | [7] | [9]

C[C@H](CN1CCCC1)C(=O)c1ccc(C(F)(F)F)cc1
inactive: [10] | [1] | [2] | [3] | [4] | [5] | [6] | [7] | [9]

O=C(c1ccc(Cl)cc1)c1ccc(Cl)cc1
inactive: [10] | [1] | [2] | [3] | [4] | [5] | [6] | [7] | [9]

CCC(CC)C(=O)O
inactive: [10] | [1] | [2] | [3] | [4] | [5] | [6] | [7] | [9]
